Experimental data reported in PubChem BioAssay (NCI).
Compounds without any hit were thinned out: in the full panel of roughly 79,000, 15% have a hit. Unmarked numbers belong to inactive results. Calls of active or inactive are those of the source. Rule as the data show it: active = growth inhibition above about 70%; inactive = the rest. Where a SMILES comes first, the peptide text is derived from it. The star is where a group is joined. Cbz = O=C(OCc1ccccc1)*; Boc = CC(C)(C)OC(=O)*; OSu = O=C1CCC(=O)N1O*; Bn = c1ccc(C*)cc1

Legend:
[1] = NCI Yeast Anticancer Drug Screen. Data for the rad50 strain (AID 155);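 also: 0% = growth of vehicle-only cultures of the same strain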; conditions: S. cerevisiae rad50 strain growth inhibition; at 50.0 µM; hits give high values
Procedure, shortened: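 A DNA repair-deficient yeast mutant serves as the test organism; compound-induced growth inhibition is calculated against vehicle-treated cells.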

[2] = NCI Yeast Anticancer Drug Screen. Data for the mec2-1 strain (AID 157); conditions: S. cerevisiae mec2-1 strain, at 50.0 µM, hits give high values
Procedure, shortened: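 Readout is yeast growth inhibition, normalised to vehicle-treated controls, in the mec2-1 strain exposed to compound.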

[3] = NCI Yeast Anticancer Drug Screen. Data for the sgs1 mgt1 strain (AID 161);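 also: 0% = growth of cultures given vehicle only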; conditions: S. cerevisiae sgs1 mgt1 strain, at 50.0 µM, hits give high values
Procedure, shortened: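 This yeast growth screen uses a strain with defined DNA-repair lesions; compound-treated growth is compared with vehicle-treated growth.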

[4] = NCI Yeast Anticancer Drug Screen. Data for the cln2 rad14 strain (AID 165);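 also: 0% = growth equal to vehicle treated cultures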; conditions: S. cerevisiae cln2 rad14 strain, at 50.0 µM, hits give high values
Procedure, shortened: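 Relative to vehicle controls, growth inhibition of compound-treated cln2 rad14 yeast was recorded.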

[5] = NCI Yeast Anticancer Drug Screen. Data for the bub3 strain (AID 167); conditions: S. cerevisiae bub3 mutant strain, at 50.0 µM, hits give high values
Procedure, shortened: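 Inhibition values come from growth of compound-treated mutant yeast normalised to vehicle-treated controls.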

[6] = NCI Yeast Anticancer Drug Screen. Data for the mlh1 rad18 strain (AID 175); conditions: S. cerevisiae mlh1 rad18 strain growth inhibition; at 50.0 µM; hits give high values
Procedure, shortened: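 Test agents were incubated with a yeast strain of defined genotype (DNA damage repair defect). Inhibition of growth was derived by comparison with vehicle-exposed cultures.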

Compound | growth inhibition [1] | growth inhibition [2] | growth inhibition [3] | growth inhibition [4] | growth inhibition [5] | growth inhibition [6]
ClC1CC[N-]CC1.ClC1CC[N-]CC1.O=C(O)CC(=O)O.[Pt+2] | 53.2% | 55.4% | 68.5% | -23.4% | 23.4% | 45.5%
N#CCCCCCCO | 14.6% | -20.6% | 11.4% | 15.4% | 5.35% | 17.5%
O=C1c2cc([N+](=O)[O-])ccc2-c2c(Cl)cc(NC(=O)C(F)(F)F)cc21 | -0.5% | -11.3% | 1.65% | -40% | 6.9% | -2.55%
C(CCC[Si]12OCCN(CCO1)CCO2)CC[Si]12OCCN(CCO1)CCO2 | 6% | -1.8% | 20.1% | 11.9% | -1.45% | 1.1%
CC(C(=O)c1ccc(Cl)cc1)[n+]1cc(Br)cc(Br)c1 (configuration not stated) | -22.6% | -14.2% | -9.3% | -19.4% | -21.4% | -10.2%
CCOC(=O)C(C#N)C1(C(C#N)C(=O)OCC)C(=O)Nc2ccccc21 (configuration not stated) | 1.8% | 14.6% | 19.8% | 21.8% | 24.7% | 32.3%
CC1(C)CC(=O)C2=C(C1)NC1=C(C2)C(=O)CC(C)(C)C1 | -15.4% | -5.7% | -22.4% | 19.9% | 7.6% | 12.8%
COC(=O)CCC(N)C(=O)NC(Cc1ccccc1)C(=O)NC(C)C(=O)NC1C(O)OC(CO)C(O)C1O (configuration not stated) | 3.95% | 15.8% | 4.75% | -0.65% | -7.6% | -5.6%
C/C=C(\C)c1cc(=O)c2c(C)cc3c(c2o1)C(=O)c1c(OC)cccc1C3=O | 14.2% | -14.8% | -1.05% | -4.65% | -6.95% | 23.9%
O=C(O)C1C2CCC3C(C(=O)O)C3C21 (configuration not stated) | -2.7% | 18.6% | -4.95% | -40.2% | 11.7% | -0.8%
O=C1CC(c2ccc(Cl)cc2)NC(c2ccc(Cl)cc2)C1 (configuration not stated) | 13.6% | 2.35% | 8.55% | 11.2% | 6.4% | 14.8%
CC(=O)N1CCNC(c2ccccc2)C1(C)C (configuration not stated) | -3.05% | -6.95% | -11.3% | -9.3% | -13.4% | 3.85%
CN(C)S(=O)(=O)N1CCOCC1 | 9.3% | -6.65% | -1.15% | 11.2% | -2.8% | 4.8%
COc1ccc2ccc3c(c2c1)C(=O)C(CC(N)=O)C3 (configuration not stated) | 1.75% | 1.2% | -10.7% | 0.4% | -4.1% | 15%
Cc1cn(C2CC(O)C(CO)O2)c(=O)nc1N1CCCC1 (configuration not stated) | -4.2% | -7.4% | -12.9% | -8.55% | -0.4% | 0.55%
Nc1nc(N)c2cc(CNc3ccc(C(=O)NC(C(=O)O)C(=O)O)cc3)ccc2n1 | -39.1% | 8.1% | -3.15% | -16.6% | -14.2% | -15.6%
O=S(=O)(NCC(Cl)CCl)c1ccccc1 (configuration not stated) | 0.7% | -2.8% | -12.7% | 3.85% | 3.55% | 5%
Cc1ccc(N=Nc2ccc(O)c(CN(C)C)c2)cc1 | -14.6% | -9.15% | -24.4% | -39.8% | 18% | -17.1%
Nc1ncnc2c1c1c(=O)[nH]c(=O)[nH]c1n2C1OC(CO)C(O)C1O (configuration not stated) | -1.95% | 1.8% | 7.35% | 2.15% | -7.55% | -44.5%

Compound | growth inhibition [1] | growth inhibition [2] | growth inhibition [3] | growth inhibition [4] | growth inhibition [5] | growth inhibition [6]
O=C1CCCCC1CN1CCCC1 (configuration not stated) | -10.4% | -12% | -33.6% | 21.4% | -42.5% | -22.6%
CCCOC(=O)/C=C/C(=O)N1CC(C)N(C(=O)/C=C/C(=O)OCCC)CC1C (configuration not stated) | 3.85% | -1.25% | 9.6% | 42.6% | -2.9% | 25.2%
Nc1cc(C(=O)c2ccccc2C(=O)O)ccc1Cl | -34.3% | -46.7% | -8.3% | 6.65% | -28.8% | -15.9%
Cc1nc(-c2nc(C(=O)NCCC[S+](C)C)cs2)cs1 | -11.5% | -7.85% | -5.4% | 3.4% | -2.35% | -0.2%
COc1cc(C(OC(C)=O)OC(C)=O)c(Cl)cc1OC(C)=O | 5.5% | 5.15% | 17.1% | -2.1% | -2.6% | 11.8%
O=C(O)/C=C/C(=O)Nc1ncn[nH]1 | -3.55% | -24.7% | -22.9% | 3.2% | -34.9% | -5.4%
CCCNc1ccc2c(c1)C(=O)c1ccccc1-2 | -3.5% | -1.1% | -0.15% | -6.2% | -0.65% | -1.8%
CC(C)(C)OC(=O)NC(Cc1ccc(OCc2ccccc2)cc1)C(=O)NC(CCCCNC(=O)OCc1ccccc1)C(=O)NC(CCCCNC(=O)OCc1ccccc1)C(=O)ON1C(=O)CCC1=O (configuration not stated) (Boc-Tyr(Bn)-Lys(Cbz)-Lys(Cbz)-OSu; configuration not given here) | -1.85% | 2.95% | 6.6% | 6.15% | 8.6% | 16.5%
CN(C)CCCNC(=O)N/N=C\c1cccc2ccccc12 | -2.9% | -24% | -17.4% | 14.8% | -4% | -6.45%
Cc1c([N+](=O)[O-])cc(C(C)(C)C)c(OC(=O)C(C)(C)C)c1[N+](=O)[O-] | 53.4% | 44.9% | 59.8% | 41.5% | 92.4% (active) | 54.3%
Nc1c(-c2nc3ccccc3[nH]2)sc(=S)n1-c1ccc(Cl)cc1 | -11.6% | -30.7% | 2.75% | 8.9% | 7.8% | -6.5%
O=C(NCCSC(=O)Nc1ccccc1)Nc1ccccc1 | 0% | 14.8% | 5.25% | -10% | 29.1% | 8.55%
CCCCOc1ccc2nc(C)cc(N/N=C/c3ccc(OC)c4ccccc34)c2c1 | 46.4% | 19.6% | 44.1% | 42.9% | -2.35% | 41.1%
Cc1ccc2nnc(C)n2c1 | 10.7% | 1.95% | 1.85% | 19.2% | 24.9% | -4.4%
CC(=O)OC1CC2C(CCC3CC(C(C)=O)CCC32C)C2CCC(/C(C)=C/C=C(c3ccccc3)c3ccccc3)C12C (configuration not stated) | 19.6% | 3.1% | 7.35% | -9.4% | -3.05% | 2.6%
O=C1NC(C(=O)O)CC1O (configuration not stated) | 4.1% | 23.9% | 5.05% | 14.2% | 17.9% | 17.6%
Cc1ccc(/C=N/NC2=NCCN2)s1 | -0.4% | 8% | 4.35% | 8.15% | -5.05% | 9.75%
O=c1[nH]cc(F)c(=S)[nH]1 | -9.85% | -16.5% | -5.9% | -16.4% | 6.2% | -23.9%
